Shown are actives, neighbours in structure and some others; about 3.6% of the full set was active somewhere.
Pf apPOL block: Pf-apPOL DNA polymerase inhibition; inhibition, % at 10 µM; Recombinant Pf-apPOL, molecular beacon fluorescence, 1.5 h; hit rate 0.25% among 210,000; AID 1794808
mHTT CaM bind: disrupts binding of mutant huntingtin to calmodulin | AlphaScreen His-mHTT/GST-CaM binding, luminescence | inhibition, % at 15 µM | hit rate 3.6% among 190,000 | AID 1671202;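 further: 0% = both proteins with DMSO and 100% = one protein alone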
Starred values were filed as active, the others as inactive; . = no result shown; ! = not active in a repeat. No stated cut-off is given here; in the data, active means inhibition above about 50%; inactive means the rest.

SMILES | Pf apPOL block | mHTT CaM bind
Cc1ccc(/C=C2\N=C(c3cccc([N+](=O)[O-])c3)OC2=O)cc1 | -8 | 3
CCCSc1nnc2c(n1)OC(c1ccco1)Nc1ccc(Br)cc1-2 (stereo not drawn) | -7 | 53*
O=c1c2cc([N+](=O)[O-])ccc2oc2nc3n(c(=O)c12)CCCS3 | -2 | 9
COc1ccc(C(F)(F)F)cc1NC(=O)c1cccnc1 | 5 | -6
Cc1cccc(C(=O)Nc2ccc(I)cc2)c1 | 77* | -32
CC(Oc1ccccc1)C(=O)N[C@@H]1C(=O)N2[C@@H]1SC(C)(C)[C@@H]2C(=O)OCc1ccccc1 (stereo partly drawn) | -7 | 36
Cc1cc(-c2ccccc2)n[nH]1 | 83* | 7
O=C(Nc1cccc2ccc(-n3ccnc3)nc12)c1ccsc1 | -6 | 51*
CC1CCC(C(C)C)C(OC(=O)CCCN2C(=O)c3cccc4cccc(c34)C2=O)C1 (stereo not drawn) | -7 | -18
Cc1ccc(C)c(NC(=O)Cn2cccc2-c2nnc(C3CC3)o2)c1 | -1 | -4
O=C(C1c2ccccc2CCN1C(=O)C1CC1)N1CCN(c2ccc(F)cc2)CC1 (stereo not drawn) | -2 | 55*
COc1ccc(/C=C2\c3cc([N+](=O)[O-])ccc3-c3c2cc([N+](=O)[O-])cc3[N+](=O)[O-])cc1OC | -4 | 9
Cc1ccc(-n2c(N3CCCC(C(=O)NC4CC4)C3)nc3ccsc3c2=O)cc1 (stereo not drawn) | -2 | 5
CN(C)c1ccc(NC(=O)c2ccc(Cl)cc2)cc1 | 7 | -1
Cc1ccsc1C=C1C(=O)c2ccccc2C1=O | -3 | 50*
CC(C)Oc1ccc(-c2cc(C(=O)N3CCN(C)CC3)c3ccccc3n2)cc1 | 0 | 19
Nc1cc2c(cc1[N+](=O)[O-])OCO2 | 6 | 9
NCCNc1ccc([N+](=O)[O-])cc1C(=O)Nc1cccc(Cl)c1 | 12 | 28
COc1cccc(-c2nn(CC(=O)N3CCc4ccccc43)c(=O)c3nc(C)sc23)c1 | -5 | -2
Cc1c(NC(=O)c2ccccc2F)cccc1-c1nc2cc(Cl)ccc2o1 | 3 | -18
COc1ccc(O)c(-c2cc(-c3ccccc3C)[nH]n2)c1 | 7 | 69*
Cc1ccc(-c2csc(N)n2)c(C)c1 | -3 | 13
O=C(NCc1ccccc1)C1CCN(c2nccn3nc(-c4ccccc4)cc23)CC1 | 1 | 22
O=C(NC1CC2CC1CN2S(=O)(=O)c1ccccc1C(F)(F)F)c1ccccc1 (stereo not drawn) | -5 | 0
CC(=O)Nc1ccc(Nc2cc(C(C)C)c(O)c(C(C)C)c2)cc1 | 3 | 74*
SMILES | Pf apPOL block | mHTT CaM bind
CCn1c(C2CCN(Cc3ccc(F)cc3)C2)nc2cccnc21 (stereo not drawn) | -8 | 12
CCN(CC)CCC(c1ccc(OC)cc1)c1c(OC)cc(OC)c2c(C)cc(=O)oc12 (stereo not drawn) | -7 | 14
O=C(CSc1nnnn1-c1ccccc1)Nc1nccs1 | -3 | 0
Cc1ccc([N+](=O)[O-])cc1NC(=O)c1cccc(C(=O)Nc2cc([N+](=O)[O-])ccc2C)n1 | 67* | 2
Cc1ccccc1NC(=O)CN(C)S(=O)(=O)c1ccc2[nH]c3c(c2c1)CCCC3 | -4 | 14
CCC(CC)C(=O)N1CCc2c(c(C(=O)NCc3ccccc3)nn2C)C1 | -4 | 51*
CC1(C)c2ccccc2N2CCC(=O)NC21C=Cc1cccs1 (stereo not drawn) | -9 | .
CCCCN(C)CCNS(=O)(=O)c1ccc(OCC)c2ncccc12 | 0 | 2
Cc1c(C(=O)NCCN2CCOCC2)oc2ccc(S(=O)(=O)N3CCCCC3)cc12 | -20 | -4
OCCn1c(-c2ccc(Cl)c(Cl)c2)csc1=Nc1ccccc1 | 14 | 100*
COc1ccc(N(CC(=O)NC(C)C)S(=O)(=O)c2ccc(C)c([N+](=O)[O-])c2)cc1 | -2 | 4
Nc1cc(C2CCN(S(=O)(=O)c3ccc(Cl)cc3)CC2)no1 | -1 | 1
O=[N+]([O-])c1cc(C(F)(F)F)ccc1N=NN1CCOCC1 | 2 | .
c1ccc(-c2nc(-c3ccco3)[nH]c2-c2ccccc2)cc1 | 9 | .
O=C(O)CC(CC(=O)O)c1ccc(Br)cc1 | 4 | -1
CCN(CC)CCNC1CCCc2c1[nH]c1ccc(C)cc21 (stereo not drawn) | -2 | 19
Cc1ccc(C)c(NC(=O)C2CCCN(C(=O)c3ccc(Cl)cc3)C2)c1 (stereo not drawn) | 1 | 28
Oc1c(C(Nc2ccccn2)c2ccc(Br)cc2)ccc2cccnc12 (stereo not drawn) | 0 | 94*
O=C1c2ccccc2C(=O)c2c1oc1c3c(ccc21)OCN(Cc1ccco1)C3 | -5 | 93*
Cc1cccc(C(=O)N2CCC(CCOc3ccccc3)CC2)c1 | -4 | -12
O=C1CC2C=CCc3cccc(c32)CN1Cc1cccc(F)c1 (stereo not drawn) | -4 | 100*
Cc1cccc(NC(=O)N2CCC(CCNC(=O)C(C)Oc3ccccc3)CC2)c1 (stereo not drawn) | -5 | 3
CC1(C)Cc2c(sc3nc(NN)nc(NN)c23)CO1 | -2 | 100*
CC1=NOC(=O)/C1=C/c1ccccc1OCc1ccc(Br)cc1 | 1 | 54*
CC(=O)N1CCc2sc(C(=O)NCc3cccc(Br)c3)cc2C1 | 0 | 56*
SMILES | Pf apPOL block | mHTT CaM bind
Cc1ccc(NS(=O)(=O)c2cn(C)c3ncccc23)cc1 | 80* | 67*
COc1cc2c(cc1OC)CN(Cc1ccccc1Cl)CC2 | -4 | -8
Cc1c(NC(=O)Cc2cn(C)c3ccccc23)cccc1[N+](=O)[O-] | -12 | 6
CC1CCCCN1CC(O)COc1ccc(C23CC4CC(CC(C4)C2)C3)cc1 (stereo not drawn) | 0 | 100*
COc1cc(/C=C2/C(=N)N3C(SC)=NSC3=NC2=O)cc(OC)c1OC | -10 | 3
Cc1csc(NC(=O)C2CCN(S(=O)(=O)c3ccc(Br)s3)CC2)n1 | -3 | 2
O=C(Cc1ccc(Br)cc1)Nc1nc2ccc([N+](=O)[O-])cc2s1 | 2 | 13
Cc1onc(-c2ccccc2Cl)c1C(=O)Nc1cccc2ccc(-n3ccnc3)nc12 | 6 | 43
COc1ccc(Nc2nc(Nc3ccc(O)cc3)nc(C)c2[N+](=O)[O-])cc1 | -4 | 78*
CC(=O)c1ccc2c3c([nH]c2c1)CCCC3 | -6 | 0
COc1ccc(C2CC(C(F)(F)F)n3nc(C(=O)Nc4cc(C)ccc4O)cc3N2)cc1 (stereo not drawn) | -14 | 12

Assay outcomes from PubChem.
